# SUMO Mot1 rescue: blocks SUMOylation pathway, rescuing yeast Mot1-301 growth; S. cerevisiae Mot1-301 growth rescue, ATP luminescence, 38.5C; percent above DMSO median, 100 means doubled; growth rescue, % at 18.8 µM; actives 1% (n = 320,000); AID 2716;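 active = every valid replicate shows activation above 250% relative to neutral control wells; inactive = the rest, any valid replicate at or below 250%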;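 also: OY570 slx delta 5 strain wells were the positive control but not used for scaling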
# PfM18AAP inh: PfM18AAP enzyme inhibition | recombinant PfM18AAP, H-Glu-NHMec fluorogenic cleavage | inhibition, % at 7.35 µM | actives 1.2% (n = 290,000) | AID 1822;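 active = inhibition above the campaign mean inhibition over all tested compounds plus 3 SD, cut at about 28% in these data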;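 also: 0% = plate median of test compound wells and 100% = 2 mM ZnCl2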
# ALR inh: human ALR oxidase inhibition via reduced H2O2; P55789; purified ALR, DTT oxidation, H2O2 HRP-luminol luminescence; inhibition, % (test concentration not listed); actives 3.8% (n = 290,000); AID 485317;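 active = mean replicate inhibition above about 79%, with every replicate also reaching it, limit read from the data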
# Target sequence (P55789 whole entry, looked up): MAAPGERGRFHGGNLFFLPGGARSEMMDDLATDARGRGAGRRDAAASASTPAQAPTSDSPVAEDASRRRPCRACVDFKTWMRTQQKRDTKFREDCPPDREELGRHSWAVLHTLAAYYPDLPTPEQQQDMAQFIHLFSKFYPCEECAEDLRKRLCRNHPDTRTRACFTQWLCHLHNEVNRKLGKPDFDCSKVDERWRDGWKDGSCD
# HIF act: HIF pathway transcriptional activation; U2OS HRE-luciferase reporter, luminescence; normalized: DMSO 0%, desferrioxamine 100%; activation, % at 7.5 µM (by protocol); actives 0.32% (n = 300,000);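 active = mean activation of at least 10% of the iron chelator positive control signal, with at least half of replicates also reaching 10%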
# Yeast Mot1 SUMO: yeast SUMO pathway inhibition in dose response; shares compounds with SUMO Mot1 rescue; S. cerevisiae Mot1-301 galactose growth, ATP luminescence, 24 h; -100 = growth of slx-deleted rescue strain; growth activity, percent, % at 42 µM; 2,300 tested, under 10 active;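 active = Signal drops as the depositor expects, and the fitted half-maximal dose is no more than ten times the top valid tested dose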;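 also: more negative values mean stronger growth rescue toward the control strain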
# Numbers without * were called inactive; nt = no result given; + = active, no number. Only some compounds are listed: those with a hit (about 5.3% of all), similar ones and a draw of the others.
SMILES,SUMO Mot1 rescue,PfM18AAP inh,ALR inh,HIF act,Yeast Mot1 SUMO
CC(=O)N/C(=C\c1cccc([N+](=O)[O-])c1)C(=O)NC1CCCCC1,-18,-6,-4,0,nt
O=C1C(=O)N(CCO)C(c2cccc(F)c2)/C1=C(\O)c1ccc(Cl)cc1 (stereo not given),36,-12,-6,0,nt
COc1ccc(CNC(=O)COC(=O)C2(C)CC2(Cl)Cl)cc1 (stereo not given),5,nt,2,nt,nt
COc1ccccc1CNC(=O)CN1CCN(c2ccc(C(C)=O)cc2)CC1,-2,0,-35,-1,nt
COc1ccc(N(C(=O)c2cccnc2)S(=O)(=O)c2cc(OC)ccc2OC)cc1,-1,-4,6,0,nt
O=C(O)c1ccc(CSc2nc3ccccc3c(=O)n2-c2ccccc2)cc1,-5,-4,nt,1,nt
CN(C)C(=O)c1c2c(nc3ccccc13)CCCC2,+,-1,nt,-1,0
COc1ccc(N2C(=O)CSC23CCCCC3)cc1,+,-7,98*,0,1
Nc1c(S(=O)(=O)c2cccs2)c2nc3ccccc3nc2n1/N=C/c1cccc(O)c1,-1,4,-12,1,nt
O=C(CN1CCN(Cc2ccc(Cl)cc2)CC1)N/N=C/c1ccncc1,374*,3,3,0,0
O=S1(=O)N[C@H](c2ccccc2)C[C@H](c2ccc(C(F)(F)F)cc2)O1,-10,-6,-5,0,nt
O=C1CCNc2c(Cl)cccc21,1,0,-10,0,nt
CCCCn1c(N)c(N(Cc2ccccc2OC)C(=O)c2c(CC)noc2C)c(=O)[nH]c1=O,395*,2,6,-1,1
COc1ccc(C(=O)NCCSc2ccc(C)cc2)cc1,470*,-1,-5,0,0
CC(=O)/C=C/n1c(=S)oc2ccccc21,421*,-5,36,-5,-2
O=C(/C=C/c1cccc([N+](=O)[O-])c1)NCCSCc1ccc(Cl)cc1Cl,368*,-12,-8,0,0
COC(=O)c1cc2c(s1)-c1ccc(OC)cc1CC2,477*,-13,-4,4,-1
O=C(O)c1ccc(COc2c(F)c(F)cc(F)c2F)cc1,+,4,-7,0,0
Cn1cnnc1SCC(=O)Nc1ncc(C(F)(F)F)cc1Cl,-10,16,-10,0,nt
O=C(Cc1ccc(F)cc1)Nc1nc(-c2ccc(F)cc2)cs1,+,-15,-2,0,-1
COc1ccc(CCNC(=O)NCCc2c[nH]c3ccccc23)cc1OC,6,-3,0,0,nt
COCCn1c(=O)[nH]c(=O)c2cc(C(=O)c3cc(Cl)ccc3O)cnc21,838*,-13,nt,0,0
CN(C)/C=N/NC(=O)c1ccccc1,921*,-3,9,0,1
COc1ccc(C(=O)CSc2nnc(CNC(=O)c3ccccc3)o2)cc1,-5,-3,38,0,nt
O=C(COc1ccccc1)Nc1ccc(OC(F)(F)C(F)F)c(NC(=O)COc2ccccc2)c1,961*,-2,0,0,0
SMILES,SUMO Mot1 rescue,PfM18AAP inh,ALR inh,HIF act,Yeast Mot1 SUMO
COC(=O)c1ccc(N2C(=O)CC(NCc3ccccc3)C2=O)cc1 (stereo not given),+,-3,4,0,1
COc1ccc(-c2nnc(NC(=O)Cc3ccccc3)o2)cc1,28,1,-1,0,nt
COc1ccc(C(CC(=O)Nc2cc(OC)cc(OC)c2)n2cccc2)cc1 (stereo not given),13,-10,-3,0,nt
Cc1sc(NC(=O)c2ccco2)c(C(c2ccc(F)cc2)N2CCN(C)CC2)c1C (stereo not given),405*,2,nt,0,-1
COCCN1CCC(CNCc2c(C(=O)N3CCCCC3)nc3c(C)cccn23)C1 (stereo not given),-21,2,nt,0,nt
COc1ccc(C2C(C(=O)Nc3cc(OC)c(OC)c(OC)c3)c3ccccc3C(=O)N2C)cc1 (stereo not given),465*,-1,-2,-1,0
O=C(Nc1ncn[nH]1)c1ccccc1O,-2,23,4,0,nt
Cc1cccc(C)c1NS(=O)(=O)c1ccc(OCCNS(C)(=O)=O)cc1,655*,1,-1,0,0
COc1ccc(C2SCC(=O)N2CCCN(C)C)cc1 (stereo not given),-5,-3,0,0,nt
O=[N+]([O-])c1ccc(N/N=C/c2cccc(O)c2)cc1,484*,28*,67,-2,-2
CC(=O)N/C(=C\c1ccccc1)C(=O)OCC(=O)c1ccccc1,679*,nt,-2,0,0
Cc1ccc2nc(-c3sc4nc(C)cc(C)c4c3N)[nH]c2c1,-11,1,36,-1,nt
CC(C)(C)n1nnnc1C(c1ccc(Cl)cc1)N(Cc1cccnc1)Cc1ccco1 (stereo not given),437*,1,-1,0,-1
O=C(c1ccccc1)C(O)C(c1ccccc1)N1CCOCC1 (stereo not given),-8,-5,26,2,nt
O=C(OCc1ccccc1)c1ccccc1,-3,nt,0,1,nt
CCCC1CC(C(=O)Nc2ccccc2)C(=O)O1 (stereo not given),1,nt,-4,0,nt
Cc1ccc(NC(=O)CCNC(=O)c2ccco2)cc1F,32,-2,-26,1,nt
O=C(O)c1cnn(-c2nc(-c3cccc(F)c3)cs2)c1C(F)(F)F,-10,-3,11,0,nt
CCc1c(C(=O)N2CCN(c3ccccc3F)CC2)[nH]c(C)c1C(C)=O,+,0,-1,-1,0
Nn1c(SCc2cc([N+](=O)[O-])cc3c2OCOC3)nnc1-c1ccccn1,531*,-2,-10,1,1
CCCn1nc(NS(=O)(=O)c2ccccc2[N+](=O)[O-])c2cc3ccccc3nc21,-2,4,66,1,nt
CCOc1ccc(-c2csc(NC(=O)CSCC(=O)O)n2)c2ccccc12,16,1,44,0,nt
O=C(CN1C(=O)NC2(CCCC2)C1=O)Nc1nc2ccccc2[nH]1,553*,nt,0,0,0
COCCCn1c(C)csc1=Nc1cccnc1,-5,8,61,0,nt
COc1ccc(C(=O)OCC(=O)c2ccccc2)cc1S(=O)(=O)N1CCOCC1,+,1,-11,0,0
SMILES,SUMO Mot1 rescue,PfM18AAP inh,ALR inh,HIF act,Yeast Mot1 SUMO
COc1ccccc1CNc1nc(SC)ncc1CO,474*,0,-10,0,0
CCCCOC(=O)Nc1ccc(S(=O)(=O)Nc2ncccn2)cc1,-5,2,-10,-2,nt
Cc1cc(NC(=O)CCC(=O)N(c2ccc(F)cc2)C(C(=O)NC2CCCC2)c2cccnc2)no1 (stereo not given),-6,-1,-6,0,nt
CCn1cc(/C=N\NC(=O)c2ccccc2Cl)cn1,-6,2,15,0,nt
COCC(C)n1c(C)cc(C(=O)CSc2ccc(NC(C)=O)cc2)c1C (stereo not given),+,24,98*,0,0
Cc1cc(-c2nnc3sc(C4CCCCC4)nn23)n[nH]1,691*,-6,-1,0,0
